# Source: the supplement of paper PMC8728848
# The entries come from a sample that favours the strongest signals as a whole.
# Assays:
# Assay in all cases: glycan array binding signal (z-score within array); higher = stronger binding
# Details in all cases: glycan notation: IUPAC condensed, linker removed
# [1] = biological target: Fuc(a1-2)Gal(b1-3)GalNAc(b1-3)Gal(a1-4)Gal(b1-4)Glc
# Method in brief: (§1)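 Glycan array data were curated from 3228 arrays in the Consortium for Functional Glycomics database and kept only where the protein sequence was available. Glycan names were converted to IUPAC-condensed notation, and columns mapping to the same glycan were averaged. The binding signal is a within-array Z-score, averaged across arrays of the same protein sequence at different concentrations or buffers and across linkers. Negative Z-scores can be read as non-binding.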
# [2] = biological target: Fuc(a1-2)Gal(b1-3)GlcNAc(b1-3)Gal(b1-4)Glc
# Method in brief: as §1
# [3] = biological target: Fuc(a1-2)Gal(b1-3)GlcNAc(b1-3)GalNAc
# Method in brief: as §1
# [4] = biological target: Fuc(a1-2)Gal(b1-3)[Fuc(a1-4)]GlcNAc(b1-3)[Fuc(a1-3)[Gal(b1-4)]GlcNAc(b1-6)]Gal(b1-4)Glc
# Method in brief: as §1
# [5] = biological target: Fuc(a1-2)Gal(b1-4)Glc
# Method in brief: as §1
# [6] = biological target: Fuc(a1-2)Gal(b1-4)Glc6S
# Method in brief: as §1
# [7] = biological target: Fuc(a1-2)Gal(b1-4)GlcNAc(b1-3)Gal(b1-4)GlcNAc
# Method in brief: as §1
# [8] = biological target: Fuc(a1-2)Gal(b1-4)GlcNAc(b1-3)Gal(b1-4)GlcNAc(b1-3)Gal(b1-4)GlcNAc
# Method in brief: as §1
# [9] = biological target: Fuc(a1-2)Gal(b1-4)[Fuc(a1-3)]GlcNAc
# Method in brief: as §1
# [10] = biological target: Fuc(a1-2)Gal(b1-4)[Fuc(a1-3)]GlcNAc(b1-2)Man(a1-3)[Fuc(a1-2)Gal(b1-4)[Fuc(a1-3)]GlcNAc(b1-2)Man(a1-6)]Man(b1-4)GlcNAc(b1-4)[Fuc(a1-6)]GlcNAc
# Method in brief: as §1
# [11] = biological target: Fuc(a1-2)Gal(b1-4)[Fuc(a1-3)]GlcNAc(b1-2)[Fuc(a1-2)Gal(b1-4)[Fuc(a1-3)]GlcNAc(b1-4)]Man(a1-3)[Fuc(a1-2)Gal(b1-4)[Fuc(a1-3)]GlcNAc(b1-2)Man(a1-6)]Man(b1-4)GlcNAc(b1-4)GlcNAc
# Method in brief: as §1
# [12] = biological target: Fuc(a1-2)Gal(b1-4)[Fuc(a1-3)]GlcNAc(b1-3)Gal(b1-4)[Fuc(a1-3)]GlcNAc
# Method in brief: as §1
# [13] = biological target: Fuc(a1-2)Gal(b1-4)[Fuc(a1-3)]GlcNAc(b1-3)Gal(b1-4)[Fuc(a1-3)]GlcNAc(b1-3)Gal(b1-4)[Fuc(a1-3)]GlcNAc
# Method in brief: as §1
# [14] = biological target: Fuc(a1-2)[Gal(a1-3)]Gal(b1-3)GlcNAc
# Method in brief: as §1
# [15] = biological target: Fuc(a1-2)[Gal(a1-3)]Gal(b1-3)GlcNAc(b1-2)Man(a1-3)[Fuc(a1-2)[Gal(a1-3)]Gal(b1-3)GlcNAc(b1-2)Man(a1-6)]Man(b1-4)GlcNAc(b1-4)[Fuc(a1-6)]GlcNAc
# Method in brief: as §1
# [16] = biological target: Fuc(a1-2)[Gal(a1-3)]Gal(b1-4)GlcNAc(b1-2)Man
# Method in brief: as §1
# [17] = biological target: Fuc(a1-2)[GalNAc(a1-3)]Gal(b1-3)GalNAc(a1-3)[Fuc(a1-2)]Gal(b1-4)GlcNAc
# Method in brief: as §1
# [18] = biological target: Fuc(a1-2)[GalNAc(a1-4)]Gal(b1-4)GlcNAc
# Method in brief: as §1
# [19] = biological target: Fuc(a1-3)[Gal(b1-4)]GlcNAc
# Method in brief: as §1
# [20] = biological target: Fuc(a1-3)[Gal(b1-4)]GlcNAc(b1-3)Gal(b1-4)[Fuc(a1-3)]GlcNAc(b1-3)Gal(b1-4)[Fuc(a1-3)]GlcNAc
# Method in brief: as §1
# [21] = biological target: Gal(a1-3)Gal
# Method in brief: as §1
# [22] = biological target: Gal(b1-2)Gal
# Method in brief: as §1
# [23] = biological target: Gal(b1-3)GlcNAc(a1-6)Gal(b1-4)GlcNAc
# Method in brief: as §1
# [24] = biological target: Gal(b1-3)GlcNAc(b1-2)Man(a1-3)[GlcNAc(b1-4)][Gal(b1-3)GlcNAc(b1-2)Man(a1-6)]Man(b1-4)GlcNAc(b1-4)GlcNAc
# Method in brief: as §1
# [25] = biological target: Gal(b1-3)GlcNAc(b1-3)Gal(b1-4)GlcNAc
# Method in brief: as §1
# [26] = biological target: Gal(b1-3)GlcNAc(b1-3)Gal(b1-4)[Fuc(a1-3)]GlcNAc(b1-6)[Gal(b1-3)GlcNAc(b1-3)]Gal(b1-4)Glc
# Method in brief: as §1
# [27] = biological target: Gal(b1-3)GlcNAc6S
# Method in brief: as §1
# [28] = biological target: Gal(b1-3)[Fuc(a1-4)]GlcNAc(b1-3)Gal(b1-3)[Fuc(a1-4)]GlcNAc
# Method in brief: as §1
# [29] = biological target: Gal(b1-3)[Fuc(a1-4)]GlcNAc(b1-3)Gal(b1-4)[Fuc(a1-3)]GlcNAc
# Method in brief: as §1
# [30] = biological target: Gal(b1-4)GlcNAc
# Method in brief: as §1
# [31] = biological target: Gal(b1-4)GlcNAc(b1-2)[Gal(b1-4)GlcNAc(b1-4)]Man(a1-3)[Gal(b1-4)GlcNAc(b1-2)Man(a1-6)]Man(b1-4)GlcNAc(b1-4)GlcNAc
# Method in brief: as §1
# [32] = biological target: Gal(b1-4)GlcNAc(b1-2)[Gal(b1-4)GlcNAc(b1-6)]Man(a1-6)[GlcNAc(b1-4)][Gal(b1-4)GlcNAc(b1-2)Man(a1-3)]Man(b1-4)GlcNAc(b1-4)GlcNAc
# Method in brief: as §1
# [33] = biological target: Gal(b1-4)GlcNAc(b1-3)Gal(b1-4)GlcNAc(b1-6)[Gal(b1-3)]GalNAc
# Method in brief: as §1
# [34] = biological target: Gal(b1-4)GlcNAc(b1-3)[GlcNAc(b1-6)]Gal(b1-4)GlcNAc
# Method in brief: as §1
# [35] = biological target: Gal3S(b1-3)[Fuc(a1-4)]GlcNAc
# Method in brief: as §1
# [36] = biological target: Gal6S(b1-4)Glc6S
# Method in brief: as §1
# [37] = biological target: GalNAc(b1-6)GalNAc
# Method in brief: as §1
# [38] = biological target: Glc(a1-6)Glc(a1-6)Glc
# Method in brief: as §1
# [39] = biological target: GlcNAc(b1-2)[GlcNAc(b1-4)]Man(a1-3)[GlcNAc(b1-4)][GlcNAc(b1-2)Man(a1-6)]Man(b1-4)GlcNAc(b1-4)GlcNAc
# Method in brief: as §1
# [40] = biological target: GlcNAc(b1-3)Gal(b1-3)GalNAc
# Method in brief: as §1
# [41] = biological target: GlcNAc(b1-3)Gal(b1-4)GlcNAc(b1-3)Gal(b1-4)GlcNAc(b1-3)Gal(b1-4)GlcNAc(b1-3)Gal(b1-4)GlcNAc(b1-2)[GlcNAc(b1-3)Gal(b1-4)GlcNAc(b1-3)Gal(b1-4)GlcNAc(b1-3)Gal(b1-4)GlcNAc(b1-3)Gal(b1-4)GlcNAc(b1-6)]Man(a1-6)[GlcNAc(b1-3)Gal(b1-4)GlcNAc(b1-3)Gal(b1-4)GlcNAc(b1-3)Gal(b1-4)GlcNAc(b1-3)Gal(b1-4)GlcNAc(b1-2)Man(a1-3)]Man(b1-4)GlcNAc(b1-4)[Fuc(a1-6)]GlcNAc
# Method in brief: as §1
# [42] = biological target: Man(a1-6)Man
# Method in brief: as §1
# [43] = biological target: Neu5Ac(a2-3)Gal(b1-4)GlcNAc(b1-3)Gal(b1-4)GlcNAc
# Method in brief: as §1
# [44] = biological target: Neu5Ac(a2-3)Gal(b1-4)GlcNAc(b1-3)Gal(b1-4)GlcNAc(b1-6)[Gal(b1-3)]GalNAc
# Method in brief: as §1
# [45] = biological target: Neu5Ac(a2-3)Gal(b1-4)GlcNAc(b1-6)[Gal(b1-3)]GalNAc
# Method in brief: as §1
# [46] = biological target: Neu5Ac(a2-3)[GalNAc(b1-4)]Gal(b1-4)GlcNAc(b1-3)GalNAc
# Method in brief: as §1
# [47] = biological target: Neu5Ac(a2-6)Gal(b1-4)GlcNAc(b1-2)Man(a1-3)[Neu5Ac(a2-3)Gal(b1-4)GlcNAc(b1-2)Man(a1-6)]Man(b1-4)GlcNAc(b1-4)GlcNAc
# Method in brief: as §1
# [48] = biological target: Neu5Ac(a2-6)Gal(b1-4)GlcNAc(b1-2)Man(a1-6)[Man(a1-3)]Man(b1-4)GlcNAc(b1-4)GlcNAc
# Method in brief: as §1
# [49] = biological target: Neu5Ac(a2-6)GalNAc(b1-4)GlcNAc
# Method in brief: as §1
# [50] = biological target: Neu5Ac(a2-8)Neu5Ac(a2-8)Neu5Ac(a2-3)[GalNAc(b1-4)]Gal(b1-4)Glc
# Method in brief: as §1
# [51] = biological target: Neu5Gc(a2-3)Gal(b1-4)Glc
# Method in brief: as §1
# [52] = biological target: Neu5Gc(a2-8)Neu5Gc(a2-3)Gal(b1-4)GlcNAc(b1-3)Gal(b1-4)GlcNAc
# Method in brief: as §1
binder,measurement,setting,value
LecB LY19 (Pseudomonas aeruginosa) (protein) MATQGVFTLPANTQFGVTAFANSAGTQTVNVQVNNETVATFTGQSTNNGIIGSKVLNSGGGGKVQILVSVNGRSSDLVSAQVILANELNFALVGSEDSTDNDYNDAVVVINWPLG,glycan array binding signal (z-score),[1],1.77
same,glycan array binding signal (z-score),[2],1.85
same,glycan array binding signal (z-score),[3],1.49
same,glycan array binding signal (z-score),[4],1.32
same,glycan array binding signal (z-score),[5],1.5
same,glycan array binding signal (z-score),[6],1.37
same,glycan array binding signal (z-score),[7],3.29
same,glycan array binding signal (z-score),[8],3.69
same,glycan array binding signal (z-score),[9],2.54
same,glycan array binding signal (z-score),[10],5.32
same,glycan array binding signal (z-score),[11],0.085
same,glycan array binding signal (z-score),[12],5.07
same,glycan array binding signal (z-score),[13],3.27
same,glycan array binding signal (z-score),[14],-0.452
same,glycan array binding signal (z-score),[15],0.089
same,glycan array binding signal (z-score),[16],9.41
same,glycan array binding signal (z-score),[17],-0.497
same,glycan array binding signal (z-score),[18],2.12
same,glycan array binding signal (z-score),[19],1.65
same,glycan array binding signal (z-score),[20],2.77
same,glycan array binding signal (z-score),[21],-0.538
same,glycan array binding signal (z-score),[22],-0.514
same,glycan array binding signal (z-score),[23],-0.55
same,glycan array binding signal (z-score),[24],-0.306
same,glycan array binding signal (z-score),[25],-0.553
same,glycan array binding signal (z-score),[26],0.2
same,glycan array binding signal (z-score),[27],-0.533
same,glycan array binding signal (z-score),[28],3.35
same,glycan array binding signal (z-score),[29],4.05
same,glycan array binding signal (z-score),[30],-0.551
same,glycan array binding signal (z-score),[31],-0.3
same,glycan array binding signal (z-score),[32],-0.542
same,glycan array binding signal (z-score),[33],-0.545
same,glycan array binding signal (z-score),[34],0.575
same,glycan array binding signal (z-score),[35],3.07
same,glycan array binding signal (z-score),[36],-0.533
same,glycan array binding signal (z-score),[37],-0.559
same,glycan array binding signal (z-score),[38],-0.491
same,glycan array binding signal (z-score),[39],-0.556
same,glycan array binding signal (z-score),[40],-0.542
same,glycan array binding signal (z-score),[41],0.196
same,glycan array binding signal (z-score),[42],-0.329
same,glycan array binding signal (z-score),[43],-0.547
same,glycan array binding signal (z-score),[44],-0.554
same,glycan array binding signal (z-score),[45],-0.147
same,glycan array binding signal (z-score),[46],-0.553
same,glycan array binding signal (z-score),[47],-0.539
same,glycan array binding signal (z-score),[48],0.735
same,glycan array binding signal (z-score),[49],-0.55
same,glycan array binding signal (z-score),[50],-0.546
same,glycan array binding signal (z-score),[51],-0.511
same,glycan array binding signal (z-score),[52],-0.556
